Out of some 69,000 compounds screened, about 8,600 (12%) showed an effect of 50% or more. What follows is part of a selection rich in strong results, with near analogues and random picks from the rest.

In the assay the test system is Plasmodium berghei. Description: Screen against P. berghei liver stage (PbLuc), transformed with Luciferase, at 10uM. In kind it is functional, HepG2. As to conditions: tested at 10 uM.
In the case of `COc1cc(C(=O)N(C)Cc2nccn2CC(F)(F)F)ccc1C`, the INHIBITION is given as 10.7%.
For `O=C(CN1CCOCC1CC(=O)c1ccco1)NCc1ccccn1` (centres undefined) the value was 54.3%; for `CN(Cc1cccs1)C1CCC[C@@H]2CN(C(=O)c3cnccn3)C[C@H]12` (some centres undefined), 37.9%.
As for `Cc1noc(C)c1CN1CCc2ncc(Cn3cccn3)n2CC1`, the INHIBITION is 26%.
Regarding `CCc1ccc(C(=O)N2CCCC3(CCCC(=O)N3C)C2)cc1` (centres undefined), the INHIBITION worked out at 30.9%.
On to `O=C(NC1(c2cccc(F)c2)CCOCC1)c1ccccn1`, for which the INHIBITION was 26.8%.
In the case of `CC(C)Nc1cc(-c2c[nH]nc2C2CCN(C(=O)C3CC3)C2)ccn1` (centres undefined), the INHIBITION was found to be 87.85%.
For `CCOC(=O)[C@H]1CNC[C@H]1C(=O)OCC` the value was 22%.
For the molecule `CCC1(CO)CCCN(C(=O)c2cc(COc3ccccc3F)[nH]n2)C1` (centres undefined), the INHIBITION is listed as -39.3%.
For `CCC(C)NC(=O)c1snnc1-c1ccc(OC)cc1` (centres undefined), the INHIBITION is given as 74%.
For `Cc1cccc(COc2ccc(C(C)N)cc2)c1` (centres undefined) the value was 83%; for `O=C(CCc1nc(Cl)n[nH]1)NC1CCCN(C2Cc3ccccc3C2)C1` (centres undefined), 35.1%; for `CC(C)c1ccc(CCC(=O)N2CCOCC2c2ncon2)cc1` (centres undefined), -3.2%.
In the case of `Cc1cc(-c2cnc(NC3CCCC3)nc2-c2ccco2)on1`, the INHIBITION is -18.9%.
Take `CO[C@H]1C[C@@H](O)C12CCN(CCCOc1ccc(C(N)=O)cc1)CC2`: the INHIBITION is reported as 33.7%.
In the case of `COc1cccc(OC)c1C(C(=O)O)N(C)Cc1c(C)n[nH]c1C` (centres undefined), the INHIBITION is reported as 53.3%.
Then `O=C(c1ccncc1)N1CCc2ncnc(C3CC3)c2CC1`, with 27.6%; and `COc1cccc(CN(C)C(C)C(=O)Nc2nc(C)c(C)s2)c1` (centres undefined), with 39.3%.
For `O=C(O)CCn1ccc2cc(Br)ccc21` the value was 24.7%; for `O=C(Nc1cccnc1)[C@H]1C[C@H]2OCC[C@H]2N(C(=O)c2ccsc2)C1`, 3.41%.
For `O=C(NCCCC(=O)N1Cc2ccccc2C1)NCc1nccs1`, the INHIBITION turned out to be 39.7%.
On to `CC(=O)N(C)Cc1nn(C)c2c1CN(Cc1ccsc1)C2`, for which the INHIBITION is given as -37.9%.
Consider `COC[C@@]12CCC[C@@H]1CN(C(=O)N1CCCC1)C2`, for which the INHIBITION is given as 18.6%.
Then `Cc1ncc(C(=O)OCC2CCN(c3ccccc3)C2)s1` (centres undefined), with 58.5%; and `O=C(NCCc1ccc(F)cc1)NC1CCCc2c1cnn2CCO` (centres undefined), with 18.3%; and `COCCCNC(=O)Cc1cc(-c2ccccc2)on1`, with -34.3%.
Regarding `Cc1nc(N2CCC(C(O)c3nccn3C)CC2)c2cccnc2n1` (centres undefined), the INHIBITION is given as -11.6%.
Turning to `Cc1cnc(C(=O)N2C[C@H]3CN(Cc4cccs4)C[C@H]3C2)cn1`, the INHIBITION stood at -18.2%.
Then `CCOc1ccc(CNCC(O)c2ccccc2)cc1Cl` (centres undefined), with 59.5%; and `CN1CC(=O)N(c2cccc(F)c2)CC12CCN(Cc1cccnc1)C2` (centres undefined), with 1.58%.
With `CCC(CO)NCc1ccc(-c2ccc(Cl)cc2)o1` (centres undefined), the INHIBITION came to 17.7%.
For `COc1ccc(-n2nc(C(C)=O)c(C(C)=O)c2C)cc1Cl` the value was -7.27%.
Then `Cc1cc(C)cc(C(C)NC(=O)c2ccc(CS(C)(=O)=O)o2)c1` (centres undefined), with 54.3%; and `CC(c1ccccc1)N(C)C(=O)CN1CCCc2cccc(F)c21` (centres undefined), with 51.1%.
For `CC(=O)N1CCOCC2(CN(Cc3ccc(C)o3)CCO2)C1` (centres undefined) the value was 26.7%.
With `N#CC(NC(=O)CCCOc1cccnc1)c1ccccc1Cl` (centres undefined), the INHIBITION is 40.9%.
As to `Cc1nn(C(=O)c2cccnc2)c(C)c1C`, the INHIBITION was found to be 64.6%.
`Cc1ccn(CC(=O)NCCCOc2ccccc2F)c(=O)c1`: the INHIBITION is given as 10.9%.
`COC(=O)c1sc(NCc2ccc(N3CCC(O)CC3)c(F)c2)nc1Cl`: the INHIBITION turned out to be 91.2%.
Then `CN(C)CC1(O)CCCN(Cc2cnc(-c3ccco3)nc2)CC1` (centres undefined), with 6.28%.
Then `O=C(CSC1CCc2ccccc2NC1=O)NCc1cccs1` (centres undefined), with 3.13%; and `COc1cccc(S(=O)(=O)N2CCCc3c(OC)nn(C)c3C2)c1`, with 18.5%.
Then `COCCN1C2(CCN(CC3CC3)C2)c2ccccc2S1(=O)=O` (centres undefined), with -54.9%; and `Cc1ccc(CN2CCOC(c3cnccn3)C2)s1` (centres undefined), with 16.82%.
Consider `COc1ccc(N2CCN(Cc3nc(CSC)no3)C(C)C2=O)cc1` (centres undefined), for which the INHIBITION came out at -0.55%.
As for `O=C(Nc1ccc(Cl)cc1C(=O)NCCN1CCOCC1)c1ccco1`, the INHIBITION was determined as 32.3%.
For `CN(C)CCCC(=O)N1C[C@@H]2CC[C@H]1CN(Cc1ccccc1)C2` the value was 11.2%; for `Cc1nc2c(c(C)c1CC(=O)NCc1ccco1)c(=O)[nH]n2C`, 13.6%.
As to `O[C@]1(c2ccccn2)CC[C@@H]2CN(Cc3cccc4ncccc34)C[C@@H]21`, the INHIBITION is on record as 27.9%.
With `Fc1ccc2c(C3=CCN(Cc4nnc(C5CCC5)o4)CC3)c[nH]c2c1`, the INHIBITION is reported as 34.6%.
Consider `Cc1cnc(C(=O)N2CCCCC2c2nc(C)cs2)cn1` (centres undefined), for which the INHIBITION was -16%.
Then `Cn1cc(-c2nnc3sc(C4CC4)nn23)cn1`, with 0.87%.
Then `FC(F)(F)c1ccnc(N2CCCCCC2)c1`, with -6.52%; and `CC(C)c1nc(CN(C)C(=O)c2cn3ccsc3n2)cs1`, with 50.5%.
Take `Cc1nc(C)c(S(=O)(=O)NC(=O)c2cccs2)s1`: the INHIBITION is recorded as 22.8%.
In the case of `O=C(NCc1ccccc1Cn1cncn1)C1CCC1`, the INHIBITION is 11.4%.
As for `COc1cccc(CNCc2c(C)nn(C)c2N(C)C)c1`, the INHIBITION was determined as 38.95%.
Then `Cc1nn(C)c(C)c1C1CCCN1Cc1cccc(C(N)=O)c1` (centres undefined), with 5.37%; and `CCc1nc(CC)n(CC(=O)NCc2cccc(C)c2)n1`, with 13%.
In the case of `CC(C)c1nn(C)c(N(C)C)c1CNC1CCN(C2CC2)CC1`, the INHIBITION was determined as 12.8%.
Then `CCOCC1CN(S(=O)(=O)CC)Cc2cnn(CC3CC3)c21` (centres undefined), with 31.7%.
Then `N#CCCCN1CCCC1Cc1ccccc1` (centres undefined), with 53.6%.
Then `Cc1cnc(NCC(C)(C)N2CCOCC2)nc1`, with 65.7%.
Turning to `COCCN1CCN(Cc2cccnc2)[C@H]2CS(=O)(=O)C[C@H]21`, the INHIBITION was 43%.
For `COCCN1CCN(Cc2nc(-c3ccoc3)no2)CC1` the value was 31.1%.
For `CN(CCn1cccn1)c1cc(C(F)(F)F)nc(-c2cccnc2)n1` the value was 3.67%; for `COc1ccc2nc(NC(=O)c3c(C(=O)O)cnn3C)sc2c1`, 28.7%; for `COCC(=O)NCCc1ccc(Cl)s1`, 28.4%.
Then `Cc1cccc(CNCC2COC3(CCCCC3)O2)c1C` (centres undefined), with -3.77%; and `CC(CN1CCOCC1)NCc1nncn1C1CCCCC1` (centres undefined), with 28.3%.
With `CC(C)CN1CCCC1c1cc[nH]n1` (centres undefined), the INHIBITION is given as 52.7%.
Regarding `CSCC[C@H](NC(C)=O)c1nc(CC(C)C)n[nH]1`, the INHIBITION was determined as -24.7%.
For `CCOC(=O)N1CCN(CC(=O)Nc2ccc(F)cc2Cl)CC1` the value was 25.6%.
Take `Cc1nc(C)n(CCNC(=O)C(C)n2ccnc2C(C)C)n1` (centres undefined): the INHIBITION stood at -23.7%.
Take `CCCc1nc(CN(CC)C(=O)c2onc3ccccc23)no1`: the INHIBITION was determined as -14.1%.
Then `O=C1CCCN1c1cccc(CNCc2nc(-c3ccco3)no2)c1`, with -8%.
For `CN1CCC(Cc2cc(Nc3ncccn3)ncn2)CC1` the value was 62.6%; for `Nc1ccnc(CNc2cc(F)ccc2OCC2CCCO2)n1` (centres undefined), 54.4%; for `COc1ccccc1CN1CCC(c2nccc(C)n2)C1` (centres undefined), 38.3%.
`Cc1noc(C)c1C(=O)N(C)C(C)c1ccncc1` (centres undefined): the INHIBITION came out at 17.5%.
Turning to `Cc1cc(N(C)CC2COc3ccccc3O2)nc(N)n1` (centres undefined), the INHIBITION was 80.1%.
For `O=C(c1ccc(Cl)cc1)N1CC2(CCNC2)OCc2ccccc21` (centres undefined) the value was 39.1%.
Then `CCOC(=O)c1ccc(N2CCN(Cc3c(C)nn(C)c3Cl)CC2)nc1`, with 74.9%.
With `O=C(c1cccnc1)N1CCC(Oc2cccc(C(F)(F)F)c2)CC1`, the INHIBITION is 27.6%.
For `O=C(c1ccno1)N1CCC2(CC1)C(=O)N(CC1CC1)c1ccccc12` the value was 25.7%; for `CN1CCC(c2n[nH]c3ncccc23)C1` (centres undefined), -10.5%.
`COc1ccc2c(c1)OCC(Cc1ccc(C)nc1N)C2` (centres undefined): the INHIBITION is given as 57.2%.
For `CCn1cc2c(n1)C(COCC1CC1)CN(C(=O)c1ccco1)C2` (centres undefined) the value was -78.9%; for `Cc1noc2ncc(C(=O)N3CCCC(n4cccn4)C3)cc12` (centres undefined), 27.8%.
Then `CC(=O)c1ccc(S(=O)(=O)N2CCOC(Cn3ccnc3)C2)cc1` (centres undefined), with 30.4%; and `CCNC(=O)N1CCC(NC(=O)NCCc2ccc(C)cc2C)C1` (centres undefined), with 51.7%.
Then `Cc1ccc(CNC2CCCc3c2cnn3Cc2ccccc2)s1` (centres undefined), with 60.9%; and `O=C(NCCNc1ncccn1)C1CC(=O)N(C2CCCC2)C1` (centres undefined), with 21.6%.
Take `CN(C)C(=O)c1cccc(CN2CCOC(Cn3cncn3)C2)c1` (centres undefined): the INHIBITION was determined as 41.5%.
Then `CCSc1cc(C(=O)NC2CCN(C(=O)c3ccccc3)CC2)ccn1`, with 33.4%; and `Cc1cc(C)n(CC(=O)N2CCCC(c3cc4cccnc4[nH]3)C2)n1` (centres undefined), with 30.4%.
Then `Cc1cc(CNCC2(O)CCOCC2)ccc1Br`, with 54.4%.
`CC(C)c1cc(CN(C)C(=O)CN2CCCCC2=O)no1`: the INHIBITION turned out to be 15.4%.
For `Cn1cc(NC(=O)N2CCN(Cc3cscn3)CC2)ccc1=O` the value was 48.3%; for `O=C(c1ccsc1)N1CC[C@H]2C[C@@H](c3nnc(C4CC4)o3)O[C@@H]2C1`, -1.64%; for `COC(=O)c1ccc(OC)c(OC23CCCN(CC2)C3)c1` (centres undefined), -9.76%.
In the case of `COCCNc1ncc(-c2cc(C)no2)c(-c2ccco2)n1`, the INHIBITION worked out at 47.4%.
Then `O=C(NCCN1CCCCC1)c1ccn(-c2ccccc2)n1`, with 19.6%.
With `Cc1cc(C)c(CNc2cnn(CC(O)CN(C)C)c2)c(C)c1` (centres undefined), the INHIBITION is given as 29.8%.
`CN(CCC#N)C(=O)CN(C1CC1)C1CCc2ccccc21` (centres undefined): the INHIBITION is listed as -4.15%.
For `C[C@@H]1CN(c2ccc(Cl)cn2)C[C@]1(C)O` the value was 4.161%; for `O=C(c1ccccc1F)N1CCN(c2ccc(-n3cccc3)nn2)CC1`, 55.9%; for `Cc1noc(C)c1CC(=O)Nc1ccn(CC(N)=O)n1`, 37.6%.
Then `Cn1c(=O)oc2ccc(NC(=O)N3CCSCC3)cc21`, with 24.7%; and `CN(C)S(=O)(=O)N1C[C@H]2CCC[C@@]2(COCc2ccccn2)C1`, with 31.9%; and `CC(C)(C)C(=O)N1CCCc2c(cnn2-c2ccccc2)C1`, with -43.9%.
Turning to `CC(C)(C)c1nc(CN2CCCC(c3noc(C4CC4)n3)C2)no1` (centres undefined), the INHIBITION is on record as -41.1%.
`CN1CCOC(CNCc2coc(-c3ccc(Cl)cc3)n2)C1` (centres undefined): the INHIBITION was 33.7%.
As to `COC(=O)CNC(=O)CSCc1nc(O)c2c(C)c(C)sc2n1`, the INHIBITION is 22.1%.
